Data from PubChem BioAssay (EPA / NIEHS).
Results filed as inconclusive are left out. Calls of active or inactive are those of the source. Rule for the calls, unless noted: active = hit-call score of the fitted dose curve at least 0.9, where 1 is the maximum; inconclusive = response in the unintended direction; inactive = score below 0.9.

How the values were obtained:
[1] = target: Cellular tumor antigen p53 (Homo sapiens) (UniProt P04637); assay: TOX21_p53_BLA_p2_ratio: Tox21 HCT-116 p53 Agonism Beta-lactamase Assay, Ratio, Phase 2 (AID 2283592)
Cellular tumor antigen p53 (Homo sapiens), sequence (P04637 whole entry, looked up): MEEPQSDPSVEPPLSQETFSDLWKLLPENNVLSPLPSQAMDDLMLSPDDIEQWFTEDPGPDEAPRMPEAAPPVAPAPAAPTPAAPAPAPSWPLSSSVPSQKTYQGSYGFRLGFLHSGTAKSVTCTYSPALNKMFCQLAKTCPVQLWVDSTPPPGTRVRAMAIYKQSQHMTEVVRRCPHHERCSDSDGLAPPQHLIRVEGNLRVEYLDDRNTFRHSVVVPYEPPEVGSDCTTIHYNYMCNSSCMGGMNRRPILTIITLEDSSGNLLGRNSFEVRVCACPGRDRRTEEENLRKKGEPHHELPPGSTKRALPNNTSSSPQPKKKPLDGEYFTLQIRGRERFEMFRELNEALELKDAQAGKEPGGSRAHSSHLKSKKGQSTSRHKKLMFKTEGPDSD
Summary of the method: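 Plated HCT116 p53-bla cells (4000/well) received compound after 5 h, then 16 h at 37C/5% CO2. CCF4-AM added, 2 h RT. Ratio of 460 to 530 nm emission taken as the p53 reporter signal.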

[2] = TOX21_p53_BLA_p4_viability: Viability Assessment in the Tox21 HCT-116 p53 Agonism Beta-lactamase Assay, Phase 4 (AID 2283597);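 note: hits lower the luminescence signal meaning cytotoxicity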
Summary of the method: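 Readout: ATP luminescence (CellTiter-Glo), measured 30 min after reagent addition at RT. The reagent followed a 2 h CCF4-AM incubation, and the cells had been exposed to compound for 16 h at 37C.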

[3] = target: Cellular tumor antigen p53 (Homo sapiens) (UniProt P04637); assay: TOX21_p53_BLA_p5_ratio: Tox21 HCT-116 p53 Agonism Beta-lactamase Assay, Ratio, Phase 5 (AID 2283599)
Summary of the method: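 HCT-116 cells carrying a p53-inducible beta-lactamase reporter were seeded at 4000 cells/well and dosed after 5 h with compound in DMSO (217-fold dilution). After 16 h at 37C, CCF4-AM substrate was added for 2 h, and the 460/530 nm emission ratio was scored as gain-of-signal versus DMSO.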

[4] = TOX21_p53_BLA_p5_viability: Viability Assessment in the Tox21 HCT-116 p53 Agonism Beta-lactamase Assay, Phase 5 (AID 2283600)
Summary of the method: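 Workflow: seed 4000 cells per well, wait 5 h, add compounds (DMSO, 217-fold dilution), incubate 16 h, load CCF4-AM 2 h, add CellTiter-Glo, read luminescence after 30 min.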

[5] = UKN5_HCS_SBAD2_neurite_outgrowth: University of Konstanz (UKN) Leist Lab Neurite Outgrowth Assay in human iPSC-derived immature Dorsal Root Ganglia Neurons (UKN5) (AID 2284070; active = hit-call score of the fitted dose curve at least 0.9, where 1 is the maximum; inactive = score below 0.9); conditions: actives raise or lower the signal
Summary of the method: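 Neurite area from calcein-AM high-content images after 24 h exposure (staining included), with H-33342 for viability, fitted both directions against DMSO. Cells: thawed immature SBAD2 peripheral neurons, 100.000 cells/cm2, with CHIR99021, SU5402, DAPT; dosing 1 h after seeding.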

[6] = UKN4_HCS_LUHMES_neurite_outgrowth: University of Konstanz (UKN) Leist Lab Neurite Outgrowth Assay in human LUHMES cells (UKN4) (AID 2284206; active = hit-call score of the fitted dose curve at least 0.9, where 1 is the maximum; inactive = score below 0.9); conditions: actives raise or lower the signal
Summary of the method: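 After 24 h compound treatment beginning shortly after replating of 2-day-differentiated LUHMES cells, calcein-AM and H-33342 live staining allowed high-content imaging of neurite area and viability. Fitted bidirectionally against DMSO.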

[7] = UKN4_HCS_LUHMES_cell_viability: Viability Assessment in the University of Konstanz (UKN) Leist Lab Neurite Outgrowth Assay in human LUHMES cells (UKN4) (AID 2284232; active = hit-call score of the fitted dose curve at least 0.9, where 1 is the maximum; inactive = score below 0.9)
Summary of the method: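 Viability was read by high-content imaging of calcein-AM/H-33342-stained cells after 24 h toxicant exposure, staining included. Cells: human LUHMES on day 2 of dopaminergic differentiation, dosed shortly after attachment; DMSO baseline, bidirectional curve fitting.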

[8] = UKN2_HCS_IMR90_cell_viability: Viability Assessment in the University of Konstanz (UKN) Leist Lab Neural Crest Cell Migration Assay in human induced IMR90 Pluripotent Stem Cells (UKN2) (AID 2284233; active = hit-call score of the fitted dose curve at least 0.9, where 1 is the maximum; inactive = score below 0.9;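 note: viability of neural crest cells differentiated from IMR90 iPSC measured by calcein-AM fluorescence imaging; cells exposed to compound for 24 h after a 24 h migration phase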)
Summary of the method: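 cMINC format, iPSC-derived neural crest (IMR90); 24 h migration (EGF/FGF, N2-S), then 24 h toxicant. Calcein-AM/H-33342 stain 30 min; fluorescence intensity by HCS; DMSO-normalised, bidirectional fitting.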

[9] = CCTE_Harrill_HTTr_Viability_MCF7: CCTE's 6-hour Cell Viability Assessment for the High-Throughput Transcriptomics (HTTr) Platform, in MCF-7 cells cultured in DMEM + 10% fetal bovine serum, Harrill Lab (AID 2284010; active = hit-call score of the fitted dose curve at least 0.9, where 1 is the maximum; inactive = score below 0.9)
Summary of the method: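 Propidium iodide exclusion, imaged by high-content analysis, gauged viability after a six-hour exposure across eight concentrations. Cells were MCF-7 grown in DMEM with 10% fetal bovine serum; fits run in both directions against DMSO.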

[10] = CCTE_Harrill_HTTr_Apoptosis_MCF7: CCTE's 6-hour Apoptosis Assessment for the High-Throughput Transcriptomics (HTTr) Platform, in MCF-7 cells cultured in DMEM + 10% fetal bovine serum, Harrill Lab (AID 2284011; active = hit-call score of the fitted dose curve at least 0.9, where 1 is the maximum; inactive = score below 0.9)
Summary of the method: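 MCF-7 (DMEM + 10% FBS), 384-well; 8-pt dilution series, 6 h chemical exposure; caspase-3/7 activation via CellEvent Caspase 3/7 Green, HCI; bidirectional fit vs DMSO.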

[11] = CCTE_Harrill_HTTr_CellCount_MCF7: CCTE's Cell Proliferation Assessment for the High-Throughput Transcriptomics (HTTr) Platform, Harrill Lab (AID 2284012);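 note: cells exposed to compound for six hours; intended direction is loss of nuclei count meaning fewer cells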
Summary of the method: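 Cell count from high-content imaging of Hoechst-labeled nuclei serves as viability/growth readout. Chemicals were applied to MCF-7 cells in eight concentrations for six hours, with fitting in both directions relative to DMSO.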

[12] = target: Cellular tumor antigen p53 (Homo sapiens) (UniProt P04637); assay: TOX21_p53_BLA_p4_ratio: Tox21 HCT-116 p53 Agonism Beta-lactamase Assay, Ratio, Phase 4 (AID 2283601)
Summary of the method: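 HCT116 cells carrying an inducible beta-lactamase reporter were plated at 4000 cells/well, rested 5 h, then exposed to compounds in DMSO (217-fold dilution) for 16 h at 37C. CCF4-AM substrate was loaded 2 h at room temperature; 460/530 nm emission ratio scored gain-of-signal versus DMSO.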

[13] = target: Cellular tumor antigen p53 (Homo sapiens) (UniProt P04637); assay: TOX21_p53_BLA_p3_ratio: Tox21 HCT-116 p53 Agonism Beta-lactamase Assay, Ratio, Phase 3 (AID 2283596)
Summary of the method: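 Cells were seeded at 4000/well, rested 5 h at 37C, then dosed with DMSO compound solutions (217-fold dilution) for 16 h. CCF4-AM substrate was loaded for 2 h at room temperature, and the 460/530 nm emission ratio was fitted for gain of signal versus DMSO.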

[14] = target: PGR (gene 5241) (UniProt P06401); assay: TOX21_PR_BLA_Followup_Antagonist_ratio: Tox21 HEK293 Progesterone Receptor (PR) Antagonism Beta-lactamase Follow-Up Assay, Ratio (AID 2283934);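 note: PR-UAS-bla HEK293T cells stimulated with 1 nM R5020 agonist for 16 hr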
PGR (gene 5241), sequence (P06401 whole entry, looked up): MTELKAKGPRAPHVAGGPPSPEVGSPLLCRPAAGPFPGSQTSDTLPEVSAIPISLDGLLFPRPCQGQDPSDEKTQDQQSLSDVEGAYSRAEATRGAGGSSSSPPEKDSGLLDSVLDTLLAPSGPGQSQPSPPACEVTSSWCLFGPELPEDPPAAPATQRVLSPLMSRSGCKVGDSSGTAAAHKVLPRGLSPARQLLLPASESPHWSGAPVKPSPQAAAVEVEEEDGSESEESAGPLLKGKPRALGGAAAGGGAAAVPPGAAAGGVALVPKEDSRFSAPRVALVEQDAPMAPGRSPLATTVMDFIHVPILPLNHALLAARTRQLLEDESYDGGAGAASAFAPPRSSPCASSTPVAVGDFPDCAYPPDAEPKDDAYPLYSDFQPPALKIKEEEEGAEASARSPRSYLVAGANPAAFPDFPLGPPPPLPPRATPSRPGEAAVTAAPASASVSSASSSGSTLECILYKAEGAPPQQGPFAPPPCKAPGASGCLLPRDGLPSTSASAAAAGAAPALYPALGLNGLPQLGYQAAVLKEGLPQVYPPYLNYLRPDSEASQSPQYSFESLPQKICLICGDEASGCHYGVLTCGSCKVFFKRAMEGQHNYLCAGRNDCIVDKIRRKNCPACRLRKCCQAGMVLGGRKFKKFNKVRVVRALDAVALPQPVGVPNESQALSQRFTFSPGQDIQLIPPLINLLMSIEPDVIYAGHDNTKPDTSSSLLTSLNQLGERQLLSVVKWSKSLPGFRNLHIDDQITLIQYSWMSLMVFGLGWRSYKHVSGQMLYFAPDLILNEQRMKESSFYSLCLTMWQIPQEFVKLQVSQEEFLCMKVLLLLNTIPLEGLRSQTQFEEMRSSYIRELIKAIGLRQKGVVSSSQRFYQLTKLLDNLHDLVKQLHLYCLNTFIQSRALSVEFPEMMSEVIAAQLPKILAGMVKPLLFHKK
Summary of the method: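 Readout is the blue/green (ch2/ch1) substrate cleavage ratio after 2 hours at room temperature, following 16 hr co-treatment of PR-bla HEK293T cells with compound and 1nM promegestone. Multiplexed CellTiter-Glo viability flags cytotoxicity; DMSO baseline.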

[15] = TOX21_PR_BLA_Followup_Agonist_viability: Viability Assessment in the Tox21 HEK293 Progesterone Receptor (PR) Agonism Beta-lactamase Follow-Up Assay (AID 2283935);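 note: signal loss means lower viability so actives are cytotoxic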
Summary of the method: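 Run multiplexed with the beta-lactamase FRET read, this endpoint measures ATP by CellTiter-Glo luminescence (30 min, room temperature). PR-UAS-bla HEK293T cells received compound 6 hr after plating and were then incubated 16 hr at 37C in 2% stripped serum.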

[16] = TOX21_PR_BLA_Followup_Antagonist_viability: Viability Assessment in the Tox21 HEK293 Progesterone Receptor (PR) Antagonism Beta-lactamase Follow-Up Assay (AID 2283936);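 note: cells exposed to compound with R5020 agonist for 16 h; hits lower the luminescence signal meaning cytotoxicity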
Summary of the method: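 PR-UAS-bla HEK293T cells in medium with 2% charcoal-stripped FBS were treated with compounds plus R5020 for 16 hr at 37C. After the beta-lactamase read, CellTiter-Glo was added to the same wells and luminescence read after 30 min at room temperature.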

[17] = target: PGR (gene 5241) (UniProt P06401); assay: TOX21_PR_LUC_Followup_Antagonist: Tox21 HEK293 Progesterone Receptor (PR) Antagonism Luciferase Follow-Up Assay (AID 2283938);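 note: curve fitted upward as signal gain over DMSO baseline despite antagonist label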
Summary of the method: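 Cells are grown 5 days in charcoal-stripped-FBS assay medium, plated, left 5 h, then dosed with compound and incubated 16 h. ONE-Glo reagent is added and luminescence read after 30 min.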

[18] = TOX21_PR_LUC_Followup_Agonist_viability: Viability Assessment in the Tox21 HEK293 Progesterone Receptor (PR) Agonism Luciferase Follow-Up Assay (AID 2283941);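 note: loss of signal means cytotoxicity so actives lower viability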
Summary of the method: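 Cytotoxicity counter-readout in the PR-A luciferase reporter line HEK293, with 16 h compound exposure at 37C after cells were cultured in charcoal-stripped serum. Cellular ATP quantified by CellTiter-Glo luminescence.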

Measured: AC50

CNNC
inactive: [1] | [2] | [3] | [4]

CN[C@@H](C)Cc1ccccc1
inactive: [1] | [2] | [5] | [6] | [7] | [8]

OC(Cn1cncn1)(c1ccc(F)cc1)c1ccccc1F (configuration not stated)
inactive: [1] | [2] | [3] | [9]

CC(N)=S
inactive: [1] | [4] | [10] | [11]

Cc1ccc(N)cc1C
inactive: [1] | [3] | [12]

c1cc2c(c(N3CCNCC3)c1)OCCO2
inactive: [1] | [2] | [3]

CCC1C(C)=NN=C(c2ccc(OC)c(OC)c2)c2cc(OC)c(OC)cc21 (configuration not stated)
inactive: [1] | [3]

CCCCCN(C)CCC(O)(P(=O)(O)O)P(=O)(O)O
inactive: [1] | [2] | [3] | [4] | [12]

CNC(=O)OCC[N+](C)(C)C
inactive: [1] | [4] | [12]

C[C@@H](Cc1ccccc1)N(C)C
inactive: [1] | [2] | [3] | [4] | [12]

C[N+]1(CCF)[C@@H]2CC[C@H]1CC(OC(=O)C(O)(c1ccccc1)c1ccccc1)C2 (some centres not stated)
inactive: [1] | [2]

FC(Cl)(Cl)Cl
inactive: [1] | [4]

CCS(=O)(=O)CCSP(=O)(OC)OC
inactive: [1] | [12]

CN(C)CCc1ccc(O)cc1
inactive: [1] | [3]

CN1C(=O)CC(=O)N(c2ccccc2)c2cc(Cl)ccc21
inactive: [1] | [2] | [3] | [4] | [12]

CC[C@H]1C[C@@H]2C[C@H]3c4[nH]c5ccc(OC)cc5c4CCN(C2)[C@@H]13
inactive: [1] | [13] | [12]

NNC(=O)c1cccnc1
inactive: [1] | [2] | [3] | [12]

C[N+]1(C)[C@@H]2CC[C@H]1CC(OC(=O)c1c[nH]c3ccccc13)C2 (some centres not stated)
inactive: [1] | [2] | [3] | [4]

C[C@]12CC[C@H]3[C@@H](CCC4=CC(=O)CC[C@@H]43)[C@@H]1CC[C@@H]2OC(=O)CCc1ccccc1
inactive: [14] | [15] | [16] | [17] | [18]

CCC1COC(Cn2cncn2)(c2ccc(Cl)cc2Cl)O1 (configuration not stated)
inactive: [15] | [16]
active: [14] 60.3 µM | [17] 36.3 µM
